The results in this text go back to PubChem BioAssay.

Structures are written as SMILES.

The nature of this assay: COS7 lysate on small-molecule microarray, probe aHis, 635 nm (AID 1123).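 Also: z-score combines 667nm fluorescence intensity with signal-to-noise per printed compound spot.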 The following applies: COS7 cell lysate, fluorescence, higher = more signal.
Compound `CCCCCCc1nc(-c2cc(C)c(OC)c(C)c2)cc2c1[Si](C(C)C)(C(C)C)OC2` yielded a composite z-score of -0.241. For `COCCOC(=O)N1C(=O)[C@@]2(c3cc(C#Cc4ccc(OC)cc4)ccc31)[C@H](c1ccccc1OCCO)N1[C@H](c3ccccc3)[C@H](c3ccccc3)OC(=O)[C@H]1[C@@H]2C(=O)NC[C@H](O)c1ccccc1`, the composite z-score was 1.6. `COC(=O)C(CC#Cc1ccc2c(c1)[C@]1(C(=O)N2)[C@H](c2ccc(OCCO)cc2)N2[C@H](c3ccccc3)[C@H](c3ccccc3)OC(=O)[C@H]2[C@@H]1C(=O)N1CCc2cc(OC)c(OC)cc2C1)C(=O)OC` yielded a composite z-score of 2.04. In the case of `COCCOC(=O)N1C(=O)[C@@]2(c3cc(C#CCC(C(=O)OC)C(=O)OC)ccc31)[C@H](c1ccccc1OCCO)N1[C@H](c3ccccc3)[C@H](c3ccccc3)OC(=O)[C@H]1[C@@H]2C(=O)N1CCN(c2ncccn2)CC1` it was 1.66; in that of `O=C(c1ccccc1)N1C(=O)[C@]2(COC(c3ccc(OCCCO)cc3)=N2)Cc2ccccc21`, 3.17. `COc1ccc([Si](C)(C)[C@@H]2[C@@H](CCO)O[C@]3(C(=O)N(Cc4ccc(N(C=O)c5ccccc5)cc4)c4ccccc43)[C@H]2C)cc1`: the composite z-score is 0.313.

For `O=C1c2ccccc2[C@](Cc2ccccc2I)(C(=O)NCC(F)(F)F)[C@H](c2ccc(CO)cc2)N1Cc1ccccc1Cl`, the composite z-score came to 2.04. In the case of `COCCOC(=O)N1C(=O)[C@@]2(c3cc(C#CCCO)ccc31)[C@H](C(N)=O)[C@H]1C(=O)O[C@H](c3ccccc3)[C@H](c3ccccc3)N1[C@@H]2c1ccc(O)cc1` it was 0.387; in that of `C=C(CCCC)/C(=C/C[C@@H](OC(=O)c1ccncc1)c1ccc(OCCO)cc1)c1cc(C(=O)OC)ccc1OC`, 0.517. In the case of `C=CCN1C(=O)[C@]2(O[C@H](CCn3cc([C@H](O)c4ccccc4)nn3)[C@@H]([Si](C)(C)c3ccc(OC)cc3)[C@@H]2C)c2ccccc21` it was -0.011; in that of `[N-]=[N+]=NCc1ccccc1[C@@H]1OC(c2ccc(OCCCO)cc2)=N[C@]1(Cc1ccccc1)C(=O)NCC(O)CO` (stereo not given in full), 3.09. In the case of `COc1cc2c(cc1OC)CN(C(=O)[C@H]1[C@@H]3C(=O)O[C@@H](c4ccccc4)[C@@H](c4ccccc4)N3[C@@H](c3ccc(O)cc3)[C@]13C(=O)Nc1ccc(C#CCCO)cc13)CC2` it was 1.46; in that of `C=CCNC(=O)[C@@H]1[C@H]2C(=O)O[C@H](c3ccccc3)[C@H](c3ccccc3)N2[C@H](c2ccccc2OCCO)[C@@]12C(=O)N(C(=O)OCCOC)c1ccccc12`, 0.938.

`CC1(C)[C@@H]2CC(C(O)C3C=CC4C(=O)N(c5ccccc5)C(=O)C4N3Nc3ccc([N+](=O)[O-])cc3)=C[C@H]1C2` (stereo not given in full) had a composite z-score of 2.8. `C=CCNC(=O)[C@H]1[C@@H]2C(=O)O[C@@H](c3ccccc3)[C@@H](c3ccccc3)N2[C@@H](c2ccccc2OCCO)[C@]12C(=O)Nc1ccc(C#CCC(C(=O)OC)C(=O)OC)cc12` displayed a composite z-score of 2.23. In the case of `O=C1C2C=CC(C(O)c3cc(C(F)(F)F)cc(C(F)(F)F)c3)N(n3cnnc3)C2C(=O)N1Cc1ccccc1` (stereo not given) it was 1.58; in that of `COc1cc(NN2C(C(O)c3ccco3)C=CC3C(=O)N(c4ccccc4)C(=O)C32)cc(OC)c1OC` (stereo not given), 1.13. In the case of `CN(C)CCCCCCNC(=O)[C@@H]1C[C@@H]2C(=O)N[C@@H](Cc3ccccc3)C(=O)N2[C@@H]1c1ccc(O)cc1` it was 1.58; in that of `CC(C)NC(=O)[C@@]1(c2ccc([N+](=O)[O-])cc2)CC(=O)N(C2CCCCC2)[C@@H]1c1ccc(CO)cc1I`, 1.27. In the case of `C=CC[C@]1(C(=O)NCc2ccccc2)N=C(c2ccc(OCCCO)cc2)O[C@H]1c1ccccc1N=[N+]=[N-]` it was 2.68.
